Results from PubChem BioAssay AID2315 (National Center for Advancing Translational Sciences (NCATS), 2010).
About 27,000 (9.3%) of roughly 290,000 compounds were called active. For the sample, actives were picked, then their nearest neighbours and some compounds at random. Values without a mark were called inactive. Cut-off read from the data, not from the text of the source: active = inhibition mostly above about 28% (no sharp cut-off); inactive = mostly below about 43%.

assay: A qHTS for Small Molecule Inhibitors of Shiga Toxin; details: Vero cells, Shiga toxin protein synthesis inhibition reporter; at 38.7 µM, stronger effect = higher value; note: 0% is about no effect

Row | Compound | inhibition
1 | Cc1cc(C(=O)N/N=C/c2ccc(O)c([N+](=O)[O-])c2)c(C)n1-c1ccc(F)cc1 | 0% (active)
2 | O=C(NCc1nnc(SCC(=O)N2CCCCCC2)o1)c1ccc(F)cc1 | -3.11%
3 | Cc1cc(C)nc(Nc2cc([N+](=O)[O-])ccc2C)n1 | -5.77%
4 | CCc1ccc(NC(=O)c2ccc(Cn3cc([N+](=O)[O-])cn3)cc2)cc1 | 51.8%
5 | CCOc1ccc2nc(/N=C/c3nc(-c4ccccc4)oc3O)sc2c1 | -1.97%
6 | CCn1cc(CN2CCC(n3nccc3NC(=O)CCCc3ccccc3)CC2)c(C)n1 | -4.01%
7 | N#CC(=C1CCCC1)c1nc(-c2ccc(Cl)cc2)cs1 | 50.4% (active)
8 | COc1cc2c(cc1OC)C(C(=O)Nc1cc(C)c(OC)c(C)c1)CC(=O)N2 (stereo unspecified) | 7.56%
9 | CCOc1ccccc1NC(=O)CCS(=O)(=O)c1cccc2nsnc12 | -10.2%
10 | COc1ccc(CNS(=O)(=O)c2cc(-c3cc(C)no3)ccc2C(C)C)cc1 | -15.5%
11 | COc1cc(/C=N/NC(=O)CNC(=O)c2ccncc2)ccc1OC(C)=O | -3.89%
12 | N=C1C(c2nc3ccccc3s2)=C(O)CN1NC(=O)c1ccc([N+](=O)[O-])cc1 | 49.3% (active)
13 | N/C(=N\OC(=O)Nc1ccc(Cl)c(Cl)c1)c1ncc(C(F)(F)F)cc1Cl | -18.1%
14 | Cc1ccc(C(CNC(=O)Nc2ccccc2)N2CCN(C)CC2)cc1 (stereo unspecified) | -3.91%
15 | O=C(NCCCNC(=O)c1ccccc1Cl)c1cnccn1 | -8.38%
16 | COc1ccc(C2/C=C\CN(Cc3ccco3)C(C)C(=O)N2Cc2ccc(F)cc2)cc1 (stereo unspecified) | -2.61%
17 | COC(=O)c1ccc(CNC(=O)C2CCC(=O)N(Cc3cccc(F)c3)C2)cc1 (stereo unspecified) | -2.68%
18 | CC(C)CNC(=O)CC(NCC(C)C)C(=O)O (stereo unspecified) | -15%
19 | Nc1ccc(-c2nnc(-c3ccc(-c4ccccc4)cc3)o2)cc1 | 63.4% (active)
20 | Nc1nc(NCC2CCCO2)nc(Nc2ccccc2F)c1[N+](=O)[O-] (stereo unspecified) | 3.33%
21 | CC(C)CNC(=O)C(=O)NCc1ccccc1 | 15.5%

Row | Compound | inhibition
22 | CCC(=O)Nc1nc(C)c(C(=O)Nc2cccc(Cl)c2)s1 | 12.8%
23 | CCN(c1ccccc1)S(=O)(=O)c1ccc(C(=O)Nc2nccs2)cc1 | -6.9%
24 | O=C(N/N=C/c1cccc(Br)c1)c1ccc(N2CCCC2=O)cc1 | 18.7%
25 | COC(=O)c1ccc(C2C3=C(Nc4nnnn42)c2ccccc2OC3)cc1 (stereo unspecified) | -11.2%
26 | O=C(CSC1=Nc2ccccc2C2=NC(CC(=O)NCc3ccco3)C(=O)N12)NCc1ccco1 (stereo unspecified) | -3.74%
27 | COc1cccc(NC(C)=[N+](C)CCNS(=O)(=O)c2ccc(Cl)cc2)c1 | 119% (active)
28 | O=C(CSc1nc2ccccc2c(=O)[nH]1)Nc1nc(-c2ccc(Br)cc2)cs1 | -26.5%
29 | c1c2c(cc3sc(N4CCCCC4)nc13)OCCO2 | 14.5%
30 | COc1ccc(NC(=O)C2CCN(S(=O)(=O)c3ccc4[nH]c(=O)oc4c3)CC2)c(OC)c1 | -2.15%
31 | COc1ccc2c(c1)N(C)/C(=C1/SC(=S)N(NC(C)=O)C1=O)S2 | 7.78%
32 | O=C(Nc1ccccc1)c1ccc(NC(=O)c2cccs2)cc1 | -21.1%
33 | Cc1ccc(-c2nc3ccccc3[nH]2)cc1NC(=O)c1sc2ccccc2c1Cl | -6.19%
34 | O=C(Nc1ccon1)c1cccc(Cl)c1 | 5.52%
35 | Cc1ccnc(NC(=O)c2ccc(Cl)c([N+](=O)[O-])c2)c1 | 50.2% (active)
36 | Cc1cccc(NC(=S)NC23CN4CN(CN(C4)C2)C3)c1 | -10.3%
37 | CC(=O)Nc1ccc(S(=O)(=O)N2CCC(C(=O)N[C@@H](Cc3ccccc3)C(=O)O)CC2)cc1 | -6.49%
38 | N=C1C(c2nc3ccccc3[nH]2)=C(O)CN1NC(=O)c1c[nH]c2ccccc12 | -8.44%
39 | C/C(=N/OC(=O)c1ccc(Br)cc1)c1ccc(C)cc1 | 6.54%
40 | O=C(CN1CCN(c2ccccn2)CC1)NC1CCCCC1 | -9.42%
41 | CCc1ccc2nc3sc(C(=O)Nc4nnc(CC)s4)c(N)c3cc2c1 | 48.9% (active)
42 | CCCn1c(C(C)Nc2nc(-c3ccc(C)cc3)cs2)nc2cc(Cl)c(N3CCCCC3)cc21 (stereo unspecified) | -1.11%

Row | Compound | inhibition
43 | Cc1cc(C(=O)N/N=C/c2ccccn2)c2ccccc2n1 | -6.51%
44 | COc1ccc(CCNC(=O)c2nnc(CS(=O)(=O)c3ccccc3)o2)cc1OC | 5.82%
45 | CCCc1c(C(=O)N/N=C(\C)CCc2ccc(OC)cc2)nnn1-c1nonc1N | -11%
46 | COc1ccc(NS(=O)(=O)c2ccc(F)cc2F)cn1 | -5.14%
47 | CCCNC(=S)N1CCC(NC(=O)c2ccc(OC)cc2)CC1 | 10.3%
48 | CCc1ccccc1NC(=O)[C@@H]1CCC(=O)N1C1OC(=O)c2c1ccc(OC)c2OC (stereo partly specified) | -2.37%
49 | Cc1ccc(-n2nc3c(=O)n(C(C)C(=O)NCc4ccc5c(c4)OCO5)nc(C)c3c2C)cc1 (stereo unspecified) | -4.41%
50 | O=c1oc2ccccc2cc1-c1csc(Nc2ccc(O)cc2)n1 | 111% (active)
51 | CC(C)c1ccc(/C=C/C(=O)NNC(=O)c2cccnc2)cc1 | 0.769%
52 | O=C(CSCc1cccs1)N1CCCC1 | 55.4% (active)
53 | Oc1oc(-c2ccccc2Br)nc1/C=N/c1ccccn1 | 102% (active)
54 | CCCc1nc2ccccc2c(=O)n1/N=C/c1ccc(O)c(O)c1 | -7.79%
55 | COc1ccc(N2CCN(C(=O)c3cccs3)CC2)cc1 | 41.6%
56 | CCc1nnc(NC(=O)CCC(=O)N2CCN(c3cc(C)ccc3C)CC2)s1 | 2.43%
57 | O=C(CSc1nnc(-c2ccncc2)o1)NCc1ccc(Cl)cc1 | -9.29%
58 | CC1(C)CC(=O)C/C(=N\NC(=O)c2cccs2)C1 | 18.8%
59 | CC1CN(CC(=O)NC(C)c2ccccc2)CC(C)O1 (stereo unspecified) | -5.21%
60 | O=C(/C=C/Nc1ccc(S(=O)(=O)Nc2cnc3ccccc3n2)cc1)c1cccnc1 | 44.7% (active)
61 | COc1ccc(/C=C2\SC(=S)N(CCC(=O)Nc3cccc(C(=O)O)c3)C2=O)cc1OC | 2.9%
